Results on 16 molecules are retold here after PubChem BioAssay.

For experiment [1], the target named is Nuclear receptor coactivator 1 (Homo sapiens) (UniProt Q15788). As to the kind of experiment: NCOA1 GAL4-fusion reporter inhibition – cell-based, luminescence, quadruplicate, confirmation (AID 588820).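 Note: 0% = DMSO wells and 100% = gossypol 36 µM treated wells.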 Conditions: HEK293 GAL4-SRC1 luciferase reporter, at 3.6 µM, active compounds read high. In general terms: In a reporter assay the amount or activity of a reporter protein is the signal.
Nuclear receptor coactivator 1 (Homo sapiens), sequence (Q15788 whole entry, looked up, the tested form may be a part): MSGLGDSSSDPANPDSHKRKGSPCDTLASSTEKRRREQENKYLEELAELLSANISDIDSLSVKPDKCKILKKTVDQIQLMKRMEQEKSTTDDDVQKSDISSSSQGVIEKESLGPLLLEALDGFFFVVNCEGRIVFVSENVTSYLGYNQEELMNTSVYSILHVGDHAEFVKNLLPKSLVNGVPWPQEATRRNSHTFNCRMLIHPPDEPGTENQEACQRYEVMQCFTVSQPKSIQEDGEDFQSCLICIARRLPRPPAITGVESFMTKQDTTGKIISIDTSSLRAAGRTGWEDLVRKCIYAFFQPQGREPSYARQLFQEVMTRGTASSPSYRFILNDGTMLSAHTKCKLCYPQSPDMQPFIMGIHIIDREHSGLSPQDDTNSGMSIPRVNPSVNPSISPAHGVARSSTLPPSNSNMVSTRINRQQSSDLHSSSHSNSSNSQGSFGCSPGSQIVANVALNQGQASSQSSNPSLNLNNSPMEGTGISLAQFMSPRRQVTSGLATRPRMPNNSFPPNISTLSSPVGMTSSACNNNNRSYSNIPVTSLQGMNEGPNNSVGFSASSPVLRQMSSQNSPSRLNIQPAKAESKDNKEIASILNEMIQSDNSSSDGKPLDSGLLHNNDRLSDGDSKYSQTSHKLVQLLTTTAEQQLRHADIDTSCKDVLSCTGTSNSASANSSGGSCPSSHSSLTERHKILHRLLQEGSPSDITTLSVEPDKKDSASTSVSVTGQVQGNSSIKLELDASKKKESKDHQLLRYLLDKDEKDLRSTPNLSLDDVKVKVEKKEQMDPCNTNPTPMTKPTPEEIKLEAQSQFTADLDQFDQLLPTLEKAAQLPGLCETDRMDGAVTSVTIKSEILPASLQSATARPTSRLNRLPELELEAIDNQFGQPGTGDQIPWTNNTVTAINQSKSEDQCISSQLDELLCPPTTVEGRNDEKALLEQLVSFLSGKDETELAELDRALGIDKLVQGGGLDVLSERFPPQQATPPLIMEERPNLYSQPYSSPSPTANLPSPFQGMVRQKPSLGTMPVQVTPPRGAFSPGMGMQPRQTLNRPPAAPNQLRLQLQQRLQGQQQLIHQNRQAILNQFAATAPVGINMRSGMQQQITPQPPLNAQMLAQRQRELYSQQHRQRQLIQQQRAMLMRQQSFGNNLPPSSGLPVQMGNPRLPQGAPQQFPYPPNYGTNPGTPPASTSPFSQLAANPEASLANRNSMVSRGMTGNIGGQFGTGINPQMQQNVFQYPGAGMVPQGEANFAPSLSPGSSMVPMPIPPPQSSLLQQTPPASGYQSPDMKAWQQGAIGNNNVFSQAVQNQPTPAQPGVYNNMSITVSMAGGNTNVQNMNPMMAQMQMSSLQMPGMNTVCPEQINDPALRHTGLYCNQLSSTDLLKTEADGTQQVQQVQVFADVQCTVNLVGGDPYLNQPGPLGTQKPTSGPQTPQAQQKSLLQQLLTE

A short description of experiment [2]: repression of VP16-driven luciferase reporter – cell-based, luminescence, high throughput, counter-screen for SRC1 inhibitor project (AID 588824; in the data active = inhibition above about 25%). Conditions: cell-based VP16 transactivation luciferase luminescence; at 3.6 µM; active compounds read high.

Unmarked numbers belong to inactive results. The source made the active and inactive calls.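 Rule for the calls, unless noted: active = mean inhibition above 46.68%, the untreated control wells mean plus 3 SD; inactive = the rest.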

What is called inhibition is the change of the read-out against control, counted positive when it falls. For the molecule `COC(=O)c1cccc(NC(=O)CN2C(=O)c3ccccc3C2=O)c1`, the inhibition was -23.7% in experiment [1] and -3.69% in experiment [2].
The matching figures for `COc1cccc(C(C(=O)NC2CCCC2)N(C(=O)c2ccco2)c2ccc(C(C)=O)cc2)c1OC` (configuration not stated): -0.53% and -9.34%.
The matching figures for `C[n+]1c2n(c3ccccc31)N=C(c1ccc(Cl)cc1)CS2`: -20.3% and 19.1%.
For `CCC(C)c1ccc(S(=O)(=O)Nc2cccnc2)cc1` (configuration not stated), in that order: -9.79% and -4.32%.
In the case of `Cc1cccc(N2CC(C(=O)Nc3ccc(S(=O)(=O)Nc4nccs4)cc3)CC2=O)c1C` (configuration not stated), the inhibition in experiment [1] is -14.9%; in experiment [2], -6.59%.
For `Fc1cccc(CSc2nnc3ccc(-c4ccncc4)nn23)c1`, in that order: 21.7% and 9.73%.
The matching figures for `CC(C)n1c(SCC(=O)Nc2nc3c(s2)CCCC3)nc2c1c(=O)n(C)c(=O)n2C`: 29.2% and 23.6%.
For `Cc1cccc(NC(=O)CSCC(=O)N2CCN(Cc3ccc4c(c3)OCO4)CC2)c1`, in that order: 2.48% and 1.12%.
For the molecule `CCOC(=O)N1CCC(Nc2ncnc3c2cnn3-c2ccc(C)cc2C)CC1`, the inhibition in experiment [1] is -5.68%; in experiment [2], 29% (active).
The matching figures for `COc1ccc(S(=O)(=O)N2CCOC23CCN(S(=O)(=O)c2ccc(Cl)cc2)CC3)cc1`: -7.54% and -6.07%.
For `CCc1noc(C)c1C(=O)Nc1ccccc1N1CCOCC1`, in that order: -11% and 1.51%.
The matching figures for `c1ccc(-c2nc(NCCCn3ccnc3)c3ccccc3n2)cc1`: -10.8% and -2.43%.
As to `Cc1ccc(S(=O)(=O)N2CCN(c3ncnc4sccc34)CC2)cc1C`, the values for the inhibition in experiment [1] and in experiment [2] were -1.32% and 21.7%, respectively.
The matching figures for `Cc1cccc(Oc2ncnc(N)c2[N+](=O)[O-])c1C`: -14.1% and 5.89%.
The matching figures for `Cc1ccc(-c2c[n+]3c(n2-c2ccccc2)CCC3)cc1`: 10.5% and 20.3%.
For `CCC(C)c1ccc(C(C)NC(=S)NCc2ccc(F)cc2)cc1` (configuration not stated), in that order: -3.08% and -3.56%.
